Data: PubChem BioAssay (NCI)
About 79,000 compounds went through this panel and 15% of them were active in at least one assay; those are over-represented in the sample as a whole. Unmarked numbers belong to inactive results. Active and inactive are the calls of the source. No stated cut-off is given here; in the data, active means growth inhibition above about 70%; inactive means the rest.

Experiment: NCI Yeast Anticancer Drug Screen. Data for the bub3 strain (AID 167)
Conditions: S. cerevisiae bub3 mutant strain, stronger effect = higher value
Method: Growth inhibition of yeast strains with defined genetic alterations is measured as a screen for potential anti-cancer activity. Selected strains with alterations in DNA damage repair or cell cycle control were exposed to compounds and growth inhibition was measured relative to vehicle treated controls. The strain used in this assay is bub3

[1] = at 5.0 µM (retest, dose inferred, filed as 0.5)
[2] = at 50.0 µM (retest, dose inferred, filed as 5.0)

| Structure (SMILES) | growth inhibition (at 1.2 µM) [%] | growth inhibition (at 3.7 µM) [%] | growth inhibition [1] [%] | growth inhibition (at 11.0 µM) [%] | growth inhibition (at 33.0 µM) | growth inhibition [2] | growth inhibition (at 50.0 µM) | growth inhibition (at 100.0 µM) |
| --- | --- | --- | --- | --- | --- | --- | --- | --- |
| COC(=O)CSc1nnc(CSc2ccc(Cl)cc2)n1-c1ccccc1 | -1 | 6 | 7 | 22 | 46% | 75% (active) | 74.5% (active) | 57% |
| CCC(=O)Oc1ccc(/C=N/NC(N)=S)nc1 | -7 | -4 | -8 | -15 | -18% | -13% | 17.1% | -15% |
| CC1CCC2(C(=O)O)CCC3(C)C(=CCC4C5(C)CC(O)C(O)C(C)(CO)C5C(O)CC43C)C2C1C (stereo not given) | -5 | -2 | 16 | -1 | 13% | 93% (active) | 88.9% (active) | 95% (active) |
| Cc1ccc(Nc2c3c(c(C#N)c4nc5ccccc5n24)CCCC3)cc1 | 8 | 15 | 26 | 23 | 74% (active) | 34% | 78.8% (active) | 76% (active) |
| Cc1ccc(S(=O)(=O)Nc2ccc3c(c2)C(O)c2ccccc2-3)cc1 (stereo not given) | 0 | 0 | -3 | 2 | 20% | 12% | 83.3% (active) | 23% |
